Assay [1] deals with Rap guanine nucleotide exchange factor 3 (Homo sapiens) (UniProt O95398). As to the kind of experiment: Confirmatory qHTS for agonist of cAMP-regulated guanine nucleotide exchange factor 3 (EPAC1) (AID 1645881). Further: nearly all actives have a fitted effect of over 75% in size. Further: potency means the concentration at half of the fitted maximal effect.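 On activation: EPAC1 catalysed release of BODIPY-GDP from Rap1B seen as fluorescence loss; 100% = effect of cAMP agonist control.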 On the technique in general: Quantitative high-throughput screening tests each substance at several concentrations.
In assay [2] the target is Rap guanine nucleotide exchange factor 4 (Homo sapiens) (UniProt Q8WZA2). As to the kind of experiment: Confirmatory qHTS for agonist of cAMP-regulated guanine nucleotide exchange factor 4 (EPAC2) (AID 1645884).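 Further: nucleotide exchange releases bodipy-GDP from Rap1 and this lowers its fluorescence; nearly all actives have a fitted effect of over 65% in size.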 Further: potency means the concentration at half of the fitted maximal effect. On activation: on the % scale 0 is the no-effect control and ±100 the full control effect.
The target in assay [3] is Rap guanine nucleotide exchange factor 3 (Homo sapiens) (UniProt O95398). The experiment in a line: Counterscreen qHTS for agonist of cAMP-regulated guanine nucleotide exchange factor 3 (EPAC1) (AID 1645889). Further: nearly all actives have a fitted effect of over 40% in size. Further: potency means the concentration at half of the fitted maximal effect. On activation: % of control where 0% means no effect. The method, boiled down: (§1)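 Rap1B–BODIPY-GDP (250 nM) with 50 uM GDP; compounds pin-transferred to 9.74 nM–152 uM final (activator) or from 7.32 nM upwards (inhibitor). Fluorescence Ex/Em 480/540 nm read at 5 and 30 min, then after adding cAMP or buffer, at room temperature.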
A general note: Counterscreens check selectivity or assay interference.

The target is the same in assay [4]. The experiment in a line: Counterscreen qHTS for antagonist of cAMP-regulated guanine nucleotide exchange factor 3 (EPAC1) (AID 1645888).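 Further: fluorescence loss as bound BODIPY-GDP is released from Rap1B; % of control where 0% means no effect.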 The essentials: as §1
Assay [5] addresses Mitogen-activated protein kinase 10 (Mus musculus) (UniProt Q61831). As to the kind of experiment: JNK3 AlphaScreen Assay (AID 530; active means well fitted curve in either direction with a large enough effect, not every such curve was filed as active;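 further: kinase came from lysate of stimulated human HepG2 cells; signal reports phosphorylation of biotinylated GST-cJun 1-79 at Ser73 with 10 µM ATP; series mostly up to about 57 µM; on the % scale 0 is the no-effect control and ±100 the full control effect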). The essentials:
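Pre-activated (IL-1β/TNFα) JNK3 in HepG2 lysates phosphorylates biotin-GST-cJun(1-79), 10 uM ATP; anti-phospho-cJun(Ser73) AlphaScreen read at room temperature, pH 7.6 Tris buffer. Compounds pre-incubated 15 min as titrations.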

Assay [6] is described as follows: qHTS for Inhibitors of the vitamin D receptor (VDR): Hit Validation using a Texas Red Assay (AID 602201). Further: potency means the concentration at half of the fitted maximal effect. The method, boiled down: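 Fluorescence polarization with 1.5 uM VDR-LBD, LG19078 and 7 nM Texas Red (final). After 2 hours at ambient temperature, read at Ex 595 nm/Em 615 nm.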
Assay [7] addresses Tumor susceptibility gene 101 protein (Homo sapiens) (UniProt Q99816). The experiment in a line: qHTS Assay for Iinhibitors of HIV-1 Budding by Blocking the Interaction of PTAP/TSG101: Hit Validation (AID 651600). Further: potency means the concentration at half of the fitted maximal effect; nearly all actives have a fitted effect of over 70% in size. The method, boiled down: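 Compounds are added to the Tsg101 binding domain (10 uM final) in pH 7.5 HEPES buffer. FITC-PTAP peptide follows at 50 nM final. After 20 min at r.t., polarized FITC emission is measured.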

Assay [8] deals with DNA dC->dU-editing enzyme APOBEC-3G (Homo sapiens) (UniProt Q9HC16). The experiment in a line: qHTS for inhibitors of Vif-A3G interactions: Validation (AID 588379). Further: 0% is about no effect. The method, boiled down:
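HeLa cells stably expressing Vif and A3G-eYFP, 700 cells/well, incubated overnight at 37 deg C, then exposed to compound overnight at 37 deg C. Inhibition of Vif-mediated degradation read as increased yellow fluorescence (Ex 488/Em 500-530) by laser-scanning cytometry.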

The structures appear in SMILES notation. A number with no mark means an inactive call. Results filed as inconclusive are left out. Activity calls are given as the source filed them. Unless noted, the call rests on the fitted dose curve; in most records, active means well fitted curve in the direction sought with a large enough effect; inconclusive means small, poorly fitted or top-dose-only effect, or another doubt; inactive means no such curve, though single readings can be large; an effect the other way counts as inactive or inconclusive.

Rap guanine nucleotide exchange factor 3 (Homo sapiens), sequence (O95398 whole entry, looked up): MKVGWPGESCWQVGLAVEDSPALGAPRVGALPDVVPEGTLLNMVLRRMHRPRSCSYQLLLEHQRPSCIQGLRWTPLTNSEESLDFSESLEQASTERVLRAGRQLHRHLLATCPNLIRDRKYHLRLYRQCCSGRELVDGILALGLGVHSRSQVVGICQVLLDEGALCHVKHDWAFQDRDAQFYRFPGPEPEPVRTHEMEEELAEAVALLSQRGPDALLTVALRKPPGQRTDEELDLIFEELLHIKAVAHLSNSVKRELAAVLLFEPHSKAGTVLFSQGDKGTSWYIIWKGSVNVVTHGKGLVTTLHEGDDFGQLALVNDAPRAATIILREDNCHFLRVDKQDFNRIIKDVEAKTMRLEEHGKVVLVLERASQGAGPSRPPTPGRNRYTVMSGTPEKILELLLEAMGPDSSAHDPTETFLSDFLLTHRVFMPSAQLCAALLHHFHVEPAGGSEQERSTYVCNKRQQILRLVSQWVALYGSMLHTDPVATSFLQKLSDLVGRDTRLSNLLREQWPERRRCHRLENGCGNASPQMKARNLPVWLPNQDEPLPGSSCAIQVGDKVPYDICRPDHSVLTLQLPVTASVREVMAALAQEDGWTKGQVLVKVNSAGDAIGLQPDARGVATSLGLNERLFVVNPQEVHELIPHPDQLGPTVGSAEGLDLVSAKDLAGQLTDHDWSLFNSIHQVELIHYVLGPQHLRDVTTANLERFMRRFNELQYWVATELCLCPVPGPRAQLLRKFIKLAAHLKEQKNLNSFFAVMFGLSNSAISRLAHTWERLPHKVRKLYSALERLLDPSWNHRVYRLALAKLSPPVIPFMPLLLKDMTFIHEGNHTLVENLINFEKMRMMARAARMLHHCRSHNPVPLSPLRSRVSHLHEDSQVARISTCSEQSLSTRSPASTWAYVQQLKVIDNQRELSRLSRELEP
Rap guanine nucleotide exchange factor 4 (Homo sapiens), sequence (Q8WZA2 whole entry, looked up): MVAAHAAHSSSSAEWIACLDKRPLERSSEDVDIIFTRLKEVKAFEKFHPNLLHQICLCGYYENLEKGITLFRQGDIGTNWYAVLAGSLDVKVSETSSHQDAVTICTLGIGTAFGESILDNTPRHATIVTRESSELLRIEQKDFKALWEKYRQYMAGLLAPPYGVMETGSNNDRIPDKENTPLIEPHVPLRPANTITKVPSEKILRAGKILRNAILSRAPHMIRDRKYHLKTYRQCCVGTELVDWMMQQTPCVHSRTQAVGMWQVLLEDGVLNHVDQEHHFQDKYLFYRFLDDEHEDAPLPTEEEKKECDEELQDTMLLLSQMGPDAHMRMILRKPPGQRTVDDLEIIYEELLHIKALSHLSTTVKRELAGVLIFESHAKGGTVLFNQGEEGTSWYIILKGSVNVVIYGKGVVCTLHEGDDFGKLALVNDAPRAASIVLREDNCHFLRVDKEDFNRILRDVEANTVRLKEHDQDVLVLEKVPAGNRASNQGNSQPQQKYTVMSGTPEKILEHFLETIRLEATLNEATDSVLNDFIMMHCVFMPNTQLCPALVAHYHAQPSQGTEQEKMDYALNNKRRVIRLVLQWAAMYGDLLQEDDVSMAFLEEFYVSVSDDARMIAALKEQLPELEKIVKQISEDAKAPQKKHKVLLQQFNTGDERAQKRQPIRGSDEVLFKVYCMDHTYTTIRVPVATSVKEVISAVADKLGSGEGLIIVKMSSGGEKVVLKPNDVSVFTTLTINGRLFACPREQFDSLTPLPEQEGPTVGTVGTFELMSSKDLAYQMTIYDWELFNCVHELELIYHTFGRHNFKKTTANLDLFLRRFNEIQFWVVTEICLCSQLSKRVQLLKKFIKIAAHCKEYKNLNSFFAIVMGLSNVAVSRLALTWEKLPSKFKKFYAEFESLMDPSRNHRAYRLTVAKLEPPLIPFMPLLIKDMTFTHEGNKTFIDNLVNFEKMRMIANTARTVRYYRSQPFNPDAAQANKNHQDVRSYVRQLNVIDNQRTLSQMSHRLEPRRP
Tumor susceptibility gene 101 protein (Homo sapiens), sequence (Q99816 whole entry, looked up, the tested form may be a part): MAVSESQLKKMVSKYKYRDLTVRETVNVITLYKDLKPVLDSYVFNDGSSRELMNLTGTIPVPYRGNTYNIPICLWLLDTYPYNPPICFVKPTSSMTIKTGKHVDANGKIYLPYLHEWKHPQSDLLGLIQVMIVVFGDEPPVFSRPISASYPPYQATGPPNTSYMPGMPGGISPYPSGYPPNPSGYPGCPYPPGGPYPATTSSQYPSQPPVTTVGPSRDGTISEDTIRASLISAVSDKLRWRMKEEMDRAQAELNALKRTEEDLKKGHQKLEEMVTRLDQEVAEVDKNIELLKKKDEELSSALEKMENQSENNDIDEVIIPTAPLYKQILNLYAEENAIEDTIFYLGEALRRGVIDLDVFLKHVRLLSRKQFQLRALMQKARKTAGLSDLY
DNA dC->dU-editing enzyme APOBEC-3G (Homo sapiens), sequence (Q9HC16 whole entry, looked up): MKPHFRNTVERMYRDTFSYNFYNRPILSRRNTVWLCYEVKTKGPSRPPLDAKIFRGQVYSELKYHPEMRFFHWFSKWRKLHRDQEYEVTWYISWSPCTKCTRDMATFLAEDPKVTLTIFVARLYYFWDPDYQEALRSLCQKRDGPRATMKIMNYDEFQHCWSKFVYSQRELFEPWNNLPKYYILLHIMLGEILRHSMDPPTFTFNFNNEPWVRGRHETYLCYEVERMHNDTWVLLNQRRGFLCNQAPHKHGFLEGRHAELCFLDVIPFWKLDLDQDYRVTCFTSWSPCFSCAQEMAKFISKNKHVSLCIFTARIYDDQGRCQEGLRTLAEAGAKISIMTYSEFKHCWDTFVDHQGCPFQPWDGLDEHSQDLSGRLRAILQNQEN

For the compound `O=C(NC1CCCCC1)C(c1ccc(C(F)(F)F)cc1)n1c(=O)c(-c2ccco2)nc2ccccc21` (stereo not given), the Potency entry in assay [1], in assay [2] and in assay [3] was “inactive” in each case.

In the case of `COC1=C/C(=C/c2c(N)n3nc(-c4ccc(C)cc4)sc3nc2=O)C=CC1=O`, the Potency result in assay [1], in assay [2], in assay [4] and in assay [3] was “inactive” in each case.

For the compound `CC1=C(C(=O)OCc2ccccc2)C(c2ccc(C(C)(C)C)cc2)NC(=O)N1CCCCCC(=O)O` (stereo not given), the Potency result in assay [5], in assay [1], in assay [2], in assay [4] and in assay [3] was “inactive” each time.

Take `O=C(O)c1cc(N/N=C/C=C/c2ccccc2)ccc1Cl`: the Potency result in assay [1], in assay [2], in assay [4] and in assay [3] was “inactive” each time.

With `Cc1cc(C)c2c(CN3CCC(C)CC3)cc(=O)oc2c1`, the Potency entry in assay [1] is “inactive”. Besides, the activation in assay [2] was -1.95% [at 17.1 µM, percent relative to cAMP agonist control]; in assay [3], 22% [at 30.8 µM]. Further, in assay [4], the activity change, negative = inhibition was 10.9% [at 30.8 µM].

Turning to `Oc1ccc(-c2cn3c(n2)SCC3)cc1O`, the Potency entry in assay [1], in assay [2], in assay [4] and in assay [3] was “inactive” throughout.

Consider `CC(Nc1ccc(Cl)cc1)c1cc(Cl)ccc1O` (stereo not given), for which the Potency entry in assay [1], in assay [2] and in assay [3] was “inactive” in each case.

For `O=C(Nc1ccccc1C(=O)Nc1nnc(C(F)(F)F)s1)c1ccccc1Cl`, the Potency result in assay [1], in assay [2], in assay [4] and in assay [3] was “inactive” each time.

Take `CCOc1cc(/C=N/O)cc(Br)c1OCc1ccc(Cl)cc1`: the Potency result in assay [1], in assay [2], in assay [4] and in assay [3] was “inactive” each time.

For `O=C1C(=Cc2cn(-c3ccccc3)nc2-c2ccc(OCc3ccc(Cl)cc3)cc2)SC(=S)N1CCS(=O)(=O)O`, the Potency result in assay [1], in assay [2] and in assay [4] was “inactive” in each case. For the same compound, the Potency in assay [3] is 50.1 µM (active).

On to `O=C(NC1(O)C(=O)c2ccccc2C1=O)c1c(Cl)cccc1Cl`, for which the Potency in assay [6] was 3.98 µM (active). Further, the Potency entry in assay [1], in assay [2] and in assay [4] was “inactive” each time.

`CN(N=Nc1ccc([N+](=O)[O-])cc1)c1ccccc1`: the values for the Potency in assay [7], in assay [1] and in assay [2] were 13 µM (active), 112 µM (active) and 100 µM (active), respectively. The Potency result in assay [4] was “inactive”.

For the compound `NS(=O)(=O)c1ccc(N/N=C/c2ccc(C(=O)O)cc2)c([N+](=O)[O-])c1`, the Potency entry in assay [1], in assay [2], in assay [4] and in assay [3] was “inactive” in each case.

Regarding `CCOC(=O)c1c(C)[nH]c(C(=O)C(C)OC(=O)c2ccc(NC(=O)CC#N)cc2)c1C` (stereo not given), the Potency entry in assay [1], in assay [2], in assay [4] and in assay [3] was “inactive” each time.

Take `CCCN(CC(=O)Nc1ccccc1C)C(=O)c1oc2ccc(OCC)cc2c1C`: the Potency result in assay [1], in assay [2] and in assay [3] was “inactive” each time.

Regarding `O=C(NC1(O)C(=O)c2ccccc2C1=O)c1ccccc1`, the Potency in assay [6] is 6.31 µM (active). Also, the Potency result in assay [1], in assay [2] and in assay [4] was “inactive” in each case.

As to `CCN1CC=C2C(C#N)=C(N)C(C#N)(C#N)C(CCc3ccccc3)C2C1` (stereo not given), the Potency in assay [1] is 50.1 µM (active); in assay [2], 50.1 µM (active); in assay [3], 5.62 µM (active). Further, in assay [4], the Potency entry was “inactive”.

With `Cn1c2ccccc2c2cc(/C=N/NC(=O)c3cc(O)cc(O)c3)ccc21`, the Potency result in assay [1], in assay [2], in assay [4] and in assay [3] was “inactive” in each case.

`COc1ccccc1-c1nc2ccccc2n(CC(C)C)c1=O`: the Potency entry in assay [1], in assay [2] and in assay [3] was “inactive” in each case.

As to `Cc1ccc(S(=O)(=O)N2CCOCC2)cc1NC(=O)COC(=O)CCOc1ccc(C(C)(C)C)cc1`, the Potency result in assay [1], in assay [2] and in assay [3] was “inactive” throughout.

With `Cc1ccc(S(=O)(=O)c2nc(-c3ccco3)oc2SC(C)C)cc1`, the Potency entry in assay [1] is “inactive”. Also, the activation was 4.44% [at 17.1 µM, percent relative to cAMP agonist control] in assay [2] and 16.5% [at 30.8 µM] in assay [3].

Turning to `CCCCC[C@@H](C)N1C[C@H](COCc2ccccc2)Oc2cc(N3CC[C@H](N(C)C)C3)ccc2S1(=O)=O`, the Potency result in assay [1], in assay [2] and in assay [3] was “inactive” in each case.

On to `CCOC(=O)c1c(C)[nH]c(C)c1C(=O)COC(=O)c1cc(OC)cc(OC)c1`, for which the Potency result in assay [1], in assay [2] and in assay [3] was “inactive” throughout.

For the compound `Cc1cc(C)c2nc(C(F)(F)F)nc(N3CC(C)OC(C)C3)c2c1` (stereo not given), the Potency result in assay [1], in assay [2] and in assay [3] was “inactive” each time.

`COC1/C=C/OC2(C)Oc3c(C)c(O)c4c(O)c(c(/C=N/N5CCN(C)CC5)c(O)c4c3C2=O)NC(=O)/C(C)=C/C=C/C(C)C(O)C(C)C(O)C(C)C(OC(C)=O)C1C` (stereo not given): the result in assay [8] was inactive. Also, the Potency entry in assay [1] and in assay [2] was “inactive” each time.

For `CCOC(=O)C(C)Sc1ncc(OC)c(Sc2ccc(Cl)cc2)n1` (stereo not given), the Potency entry in assay [1], in assay [2] and in assay [3] was “inactive” each time.

For the compound `CCC(CO)Oc1cc(NCc2ccc(C(C)(C)C)cc2)c2ncn(C(C)C)c2c1` (stereo not given), the Potency entry in assay [1], in assay [2] and in assay [3] was “inactive” each time.

With `Cc1nn(C)cc1N1C(=O)c2cccc3c(N)ccc(c23)C1=O`, the results for the Potency in assay [7], in assay [1] and in assay [2] were 6.51 µM (active), 112 µM (active) and 100 µM (active), respectively.

These data come from PubChem BioAssay (NCATS).
